From PubChem
Mtb betalactam: beta-lactam sensitization of Mtb H37Rv, H37Rv. M. tuberculosis H37Rv growth with meropenem, percent inhibition. inhibition, % at 25 µM. 330,000 tested, 0.27% active. AID 434955, 2010; call rule not given here;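 also: growth measured after seven days incubation then overnight dye step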
RN4220 kill: growth inhibition of S. aureus RN4220, primary screen, OD600; 16 h; inhibition, % (test concentration not listed); 330,000 tested, 0.33% active; in the data active = inhibition above about 85%
Sa ugtP lethal: growth inhibition of ugtP-null S. aureus, primary screen, RN4220 ugtP deletion, OD600; 16 h; growth inhibition, % (no concentration beside the values); 330,000 tested, 0.54% active; in the data active = growth inhibition above about 68%
BioA inh: M. tuberculosis BioA enzyme inhibitors, primary screen, biochemical, plate reader, single point, HTS; 7,8-diaminopelargonic acid synthase BioA (Mycobacterium tuberculosis); purified M. tuberculosis BioA enzyme; inhibition, % at 9.99 µM; 360,000 tested, 0.096% active; AID 602481, 2012; in the data active = inhibition above about 40%; inconclusive = no clear call, values can overlap the other calls
PfHsp40 rescue: rescue of yeast from PfHsp40 toxicity, primary screen, S. cerevisiae, ATP luminescence; S. cerevisiae expressing PfHsp40, growth rescue; growth rescue, % at 12.5 µM; 340,000 tested, 0.68% active; in the data active = growth rescue above about 28%, passing the limit was not always enough; inconclusive = no clear call, values can overlap the other calls;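 also: yeast W303a lacking pdr1 and pdr3 grown in galactose medium; growth measured after three days at 30 °C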
Each line names hits and unclear results; the compound was inactive in the other large screens. Rows were chosen to be rich in hits. Some 0.9% of all compounds tested hit in one or more screens of this group.

CC1CCC(C(C)C)C(OC(=O)C[n+]2cc(-c3ccc(Cl)cc3)n3c2CCCCC3)C1 (stereo not given)	RN4220 kill 100, Sa ugtP lethal 101 (no result: BioA inh)
O=C(O)c1ccc(CSc2ncnc3c2cnn3Cc2ccccc2)cc1	none
Cc1cccc(C2C3C(=O)N(Cc4ccccc4)C(=O)C3[C@]3(CC(C)C)C(=O)N(c4cccc(Cl)c4)C(=O)N23)c1 (stereo not given in full)	none (no result: Mtb betalactam, BioA inh, PfHsp40 rescue)
CCCOC(=O)c1c(-c2ccccc2)nc(CC)c(C(=O)SCC)c1CCC	Sa ugtP lethal 95
COc1ccc(CNC(=O)C=Cc2ccc3[nH]cc(CCN(C)C)c3c2)cc1	none (no result: Mtb betalactam, BioA inh, PfHsp40 rescue)
Nc1nc2c(nc(Br)n2C2OC3COP(=O)(O)OC3C2O)c(=O)[nH]1 (stereo not given)	none (no result: Mtb betalactam, BioA inh, PfHsp40 rescue)
CCOC(=O)C1=C(c2ccccc2)NC(N)=NC1c1ccc(OCc2ccc(Cl)cc2)c(OC)c1 (stereo not given)	RN4220 kill 99.1 (no result: BioA inh)
Cc1nnc(SCC2=C(C(=O)O)N3C(=O)C(NC(=O)c4cccc(F)c4F)C3SC2)s1 (stereo not given)	RN4220 kill 99.5, Sa ugtP lethal 100.5 (no result: BioA inh)
CCCCCCCC(=O)N1CCN(c2cc3c(cc2F)c(=O)c(C(=O)O)cn3CC)CC1	RN4220 kill 95, Sa ugtP lethal 99
COC(=O)C1C2c3ccccc3C(c3ccccc32)C1(C)C(=O)OC (stereo not given)	PfHsp40 rescue 35 (no result: Mtb betalactam)
COc1ccc(-c2nnc(NC(=O)c3cc(Cl)ccc3Cl)o2)cc1	Sa ugtP lethal 100
Cc1nnc(SCC2=C(C(=O)O)N3C(=O)C(NC(=O)Cn4ncc(Cl)c4C)C3SC2)s1 (stereo not given)	RN4220 kill 99.1, Sa ugtP lethal 98.7 (no result: BioA inh)
O=C(NN=Cc1cc([N+](=O)[O-])ccc1O)C1C2CCCCC21 (stereo not given)	RN4220 kill 88.7 (no result: Mtb betalactam, BioA inh, PfHsp40 rescue)
COC(=O)C(Cc1ccccc1)C(C)OS(N)(=O)=O (stereo not given)	none (no result: Mtb betalactam, BioA inh, PfHsp40 rescue)
CCCc1nc2ccccc2c(C(=O)O)c1CC	none
CC(C)=CCC12Oc3cc(O)ccc3C1(O)Oc1cc3c(c(O)c1C2=O)C=CC(C)(C)O3 (stereo not given)	Sa ugtP lethal 96.6 (no result: BioA inh, PfHsp40 rescue)
c1ccc(-c2onc(-c3ccco3)c2-c2ccc3[nH]ccc3c2)cc1	Sa ugtP lethal 85
CNC(=O)c1[nH]cnc1C(=O)NC(CC(C)C)C(=O)OCc1ccccc1 (stereo not given)	none (no result: Mtb betalactam, BioA inh, PfHsp40 rescue)
O=C(Nc1nnc(-c2ccc3c(c2)CCCC3)o1)c1ccc(Cl)cc1Cl	RN4220 kill 99, Sa ugtP lethal 100
CCOn1c(=O)c(-c2cccc3ccccc23)[n+]([O-])c2ccccc21	none
COc1ccc(C(=O)N2CCc3cc(OC)c(OC)cc3C2)cc1OC	none
O=c1cc(-c2c(O)c3ccccc3n(Cc3ccccc3)c2=O)[nH][nH]1	PfHsp40 rescue 155.2 (no result: BioA inh)
CCC(C)C(N)c1cn(C(CCCCN)C(=O)N2CCNCC2)nn1 (stereo not given)	none (no result: Mtb betalactam, BioA inh, PfHsp40 rescue)
CCOC(=O)c1sc(-c2ccc(C(F)(F)F)cc2)nc1O	PfHsp40 rescue 132 (no result: BioA inh)
O=C(c1ccc([N+](=O)[O-])o1)N1CCc2ccccc21	none
Cc1ccc(C(=O)NC(=Cc2ccco2)C(=O)NCCc2c[nH]c3ccccc23)cc1C	none (no result: Mtb betalactam, BioA inh, PfHsp40 rescue)
c1ccc(-c2ncc(-c3ccn[nH]3)s2)cc1	PfHsp40 rescue 65 (no result: BioA inh)
CC1CN(C(C)CO)C(=O)c2cc(NC(=O)Nc3ccccc3)ccc2OC1CN(C)S(C)(=O)=O (stereo not given)	none (no result: Mtb betalactam, BioA inh, PfHsp40 rescue)
COc1ccc(C(Nc2cc(C)ccn2)c2ccc3ccc(C)nc3c2O)cc1 (stereo not given)	none
COCCNC(=O)C[C@@H]1CC[C@H]2[C@H](COc3ccc(NC(=O)Nc4cccc(F)c4)cc3C(=O)N2C)O1	none (no result: Mtb betalactam, RN4220 kill, Sa ugtP lethal, PfHsp40 rescue)
O=C(O)C1=CC(c2ccc(C(F)(F)F)cc2)CC(OCCCCO)O1 (stereo not given)	none (no result: Mtb betalactam, BioA inh, PfHsp40 rescue)
Oc1c(Br)cc(Br)cc1C=NNc1ccc(Cl)nn1	Sa ugtP lethal 100 (no result: Mtb betalactam, BioA inh, PfHsp40 rescue)
CN(C)S(=O)(=O)Oc1cccc(C(=O)Nc2ccc(Cl)c(Cl)c2)c1	PfHsp40 rescue 233
CCC1C(=O)OCC1Cc1cncn1C (stereo not given)	none (no result: Mtb betalactam, BioA inh, PfHsp40 rescue)
C#CCOCCOCCOCCNc1nc(N2CCN(C(=O)C(CCC(=O)O)n3cc(C(N)CCCCN)nn3)CC2)nc(N2CCN(C(=O)C(CCCCN)n3cc(C(N)C(C)CC)nn3)CC2)n1 (stereo not given)	none (no result: Mtb betalactam, BioA inh, PfHsp40 rescue)
CCOC(=O)C1C2COc3cc(OC)ccc3C2N2C(=O)CN(C)C(=O)[C@@]12C (stereo not given in full)	none (no result: Mtb betalactam, BioA inh, PfHsp40 rescue)
S=C(NNc1ccc2ccccc2c1)NC1CCCCC1	PfHsp40 rescue 244 (no result: Mtb betalactam)
CC(=NNC(=S)N1CC2CCC(CC2)C1)c1cccc(C)n1	none (no result: Mtb betalactam, RN4220 kill, Sa ugtP lethal, BioA inh)
Cc1ccc(S(=O)(=O)CC(=O)c2ccccc2)cc1	none (no result: BioA inh)
